Inconclusive results are not listed. Active and inactive are the calls of the source. Rule for the calls, unless noted: active = hit-call score of the fitted dose curve at least 0.9, where 1 is the maximum; inconclusive = response in the unintended direction; inactive = score below 0.9.
Legend:
[1] = ATG_Oct_MLP_CIS: Attagene CIS-FACTORIAL HepG2 Assay for human Octamer-Binding Transcription Factor (Oct) (AID 2282993; active = hit-call score of the fitted dose curve at least 0.9, where 1 is the maximum; inactive = score below 0.9); details: HepG2 Attagene cis-factorial Oct reporter, mRNA; actives raise or lower the signal
Method in brief: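 After 24 h compound exposure, transfected HepG2 cells were lysed for total RNA; reporter-specific cDNA was PCR-amplified, fluorescently labelled and sized by capillary electrophoresis. Bidirectional curve fitting used DMSO as baseline.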

[2] = target: human Peroxisome Proliferator-activated Receptor alpha (PPARa), PPARA (gene 5465) (UniProt Q07869); experiment: ATG_PPARa_TRANS: Attagene TRANS-FACTORIAL HepG2 Assay for human Peroxisome Proliferator-activated Receptor alpha (PPARa) (AID 2283001)
human Peroxisome Proliferator-activated Receptor alpha (PPARa), PPARA (gene 5465), sequence (Q07869 whole entry, looked up, the tested form may be a part): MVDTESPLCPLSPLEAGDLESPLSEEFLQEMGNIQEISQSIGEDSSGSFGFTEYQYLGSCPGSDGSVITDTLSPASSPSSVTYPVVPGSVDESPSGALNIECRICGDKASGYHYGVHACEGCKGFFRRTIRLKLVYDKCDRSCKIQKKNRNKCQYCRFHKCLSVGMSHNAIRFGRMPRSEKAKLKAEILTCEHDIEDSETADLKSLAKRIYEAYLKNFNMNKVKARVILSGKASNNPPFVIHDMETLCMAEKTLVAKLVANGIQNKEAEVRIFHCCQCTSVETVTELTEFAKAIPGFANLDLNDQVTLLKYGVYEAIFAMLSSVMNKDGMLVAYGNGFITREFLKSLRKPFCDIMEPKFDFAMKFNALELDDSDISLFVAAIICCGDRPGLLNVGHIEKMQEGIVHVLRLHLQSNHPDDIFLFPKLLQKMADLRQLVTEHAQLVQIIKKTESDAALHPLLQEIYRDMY
Method in brief: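 Read-out is fluorescence of reporter cDNA fragments resolved by capillary electrophoresis after RT-PCR. Human HepG2 liver cells carried transfected PPARa-Gal4 chimera and GAL4-UAS reporter units, treated 24 h; activity scored as increase over DMSO.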

[3] = target: human Peroxisome Proliferator-activated Receptor delta (PPARd), PPARD (gene 5467) (UniProt Q03181); experiment: ATG_PPARd_TRANS: Attagene TRANS-FACTORIAL HepG2 Assay for human Peroxisome Proliferator-activated Receptor delta (PPARd) (AID 2283002)
Method in brief: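 Read-out is induced reporter mRNA, quantified by RT-PCR with fluorescent labelling and capillary electrophoresis after 24 h dosing. Cells are HepG2 transiently carrying multiple GAL4-UAS reporter units driven by exogenous NR-GAL4 chimeras; DMSO serves as baseline.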

[4] = target: Peroxisome proliferator-activated receptor gamma (Homo sapiens) (UniProt P37231); experiment: ATG_PPARg_TRANS: Attagene TRANS-FACTORIAL HepG2 Assay for human Peroxisome Proliferator-activated Receptor-gamma (PPARg) (AID 2283007)
Peroxisome proliferator-activated receptor gamma (Homo sapiens), sequence (P37231 whole entry, looked up, the tested form may be a part): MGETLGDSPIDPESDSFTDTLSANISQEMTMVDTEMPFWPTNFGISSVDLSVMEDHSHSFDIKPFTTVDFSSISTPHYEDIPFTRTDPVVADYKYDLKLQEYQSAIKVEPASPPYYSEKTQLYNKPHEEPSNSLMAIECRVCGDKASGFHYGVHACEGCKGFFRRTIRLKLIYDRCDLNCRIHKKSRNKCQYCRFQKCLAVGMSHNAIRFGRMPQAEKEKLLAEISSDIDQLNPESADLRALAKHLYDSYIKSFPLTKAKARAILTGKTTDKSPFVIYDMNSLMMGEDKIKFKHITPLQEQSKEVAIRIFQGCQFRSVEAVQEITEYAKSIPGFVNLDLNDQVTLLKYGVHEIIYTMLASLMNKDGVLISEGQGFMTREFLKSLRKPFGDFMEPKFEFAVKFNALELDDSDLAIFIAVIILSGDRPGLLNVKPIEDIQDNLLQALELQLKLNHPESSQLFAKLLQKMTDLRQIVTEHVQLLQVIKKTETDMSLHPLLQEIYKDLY
Method in brief: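 Chimeric NR-Gal4 transactivation is measured in transiently transfected HepG2 cells by reporter mRNA induction at 24 h. Detection uses RT-PCR with fluorescent labelling and capillary electrophoresis; DMSO defines baseline.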

[5] = target: human RAR-related Orphan Receptor beta (RORb), RORB (gene 6096) (UniProt Q92753); experiment: ATG_RORb_TRANS: Attagene TRANS-FACTORIAL HepG2 Assay for human RAR-related Orphan Receptor beta (RORb) (AID 2283010)
Method in brief: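 HepG2 cells transiently transfected with GAL4-UAS reporter units expressing chimeric NR-Gal4 protein; reporter mRNA measured 24 h after dosing by RT-PCR, 6-FAM labelling and capillary electrophoresis. Gain-of-signal fitted relative to DMSO baseline.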

[6] = target: human RAR-related Orphan Receptor gamma (RORg), RORC (gene 6097) (UniProt P51449); experiment: ATG_RORg_TRANS: Attagene TRANS-FACTORIAL HepG2 Assay for human RAR-related Orphan Receptor gamma (RORg) (AID 2283011)
human RAR-related Orphan Receptor gamma (RORg), RORC (gene 6097), sequence (P51449 whole entry, looked up, the tested form may be a part): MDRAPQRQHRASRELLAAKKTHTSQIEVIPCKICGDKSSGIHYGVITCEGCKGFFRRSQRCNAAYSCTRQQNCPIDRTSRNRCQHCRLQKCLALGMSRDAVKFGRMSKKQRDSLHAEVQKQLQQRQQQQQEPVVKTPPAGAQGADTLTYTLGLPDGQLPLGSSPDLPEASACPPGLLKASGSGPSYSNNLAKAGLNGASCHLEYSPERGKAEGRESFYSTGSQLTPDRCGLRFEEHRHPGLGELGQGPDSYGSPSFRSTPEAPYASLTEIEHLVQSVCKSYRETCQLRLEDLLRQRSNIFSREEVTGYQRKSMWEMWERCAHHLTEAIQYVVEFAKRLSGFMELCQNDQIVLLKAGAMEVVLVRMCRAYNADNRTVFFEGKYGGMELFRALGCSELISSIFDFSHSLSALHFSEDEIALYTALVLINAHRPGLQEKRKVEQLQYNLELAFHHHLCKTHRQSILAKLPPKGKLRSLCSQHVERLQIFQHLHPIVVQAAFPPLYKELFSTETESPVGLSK
Method in brief: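 Chimeric RORg-Gal4 transactivation in transfected HepG2; 24 h exposure; RT-PCR/capillary electrophoresis readout of reporter mRNA, DMSO baseline.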

[7] = target: Retinoic acid receptor RXR-alpha (Homo sapiens) (UniProt P19793); experiment: ATG_RXRa_TRANS: Attagene TRANS-FACTORIAL HepG2 Assay for human Retinoid X Receptor alpha (RXRa) (AID 2283012)
Retinoic acid receptor RXR-alpha (Homo sapiens), sequence (P19793 whole entry, looked up, the tested form may be a part): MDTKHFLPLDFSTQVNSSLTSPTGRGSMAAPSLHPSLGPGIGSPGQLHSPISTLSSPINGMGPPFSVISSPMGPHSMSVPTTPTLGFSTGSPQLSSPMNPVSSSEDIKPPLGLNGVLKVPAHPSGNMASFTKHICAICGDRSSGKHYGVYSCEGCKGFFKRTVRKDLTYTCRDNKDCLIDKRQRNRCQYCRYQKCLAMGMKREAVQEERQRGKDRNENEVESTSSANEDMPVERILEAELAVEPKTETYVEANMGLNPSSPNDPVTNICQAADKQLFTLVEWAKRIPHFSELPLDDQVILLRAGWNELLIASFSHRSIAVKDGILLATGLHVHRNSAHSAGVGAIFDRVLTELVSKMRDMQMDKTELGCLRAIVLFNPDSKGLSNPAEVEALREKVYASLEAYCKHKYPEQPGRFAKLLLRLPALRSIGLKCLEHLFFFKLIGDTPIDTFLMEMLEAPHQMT
Method in brief: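 HepG2 cells transiently transfected with GAL4-UAS reporter units and chimeric RXRa-Gal4 protein, treated 24 h. Reporter mRNA measured by RT-PCR, fluorescent labelling, HpaI digestion and capillary electrophoresis. Induction fitted against DMSO.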

[8] = target: human Thyroid Receptor alpha (THRa1), THRA (gene 7067) (UniProt P10827); experiment: ATG_THRa1_TRANS: Attagene TRANS-FACTORIAL HepG2 Assay for human Thyroid Receptor alpha (THRa1) (AID 2283014)
human Thyroid Receptor alpha (THRa1), THRA (gene 7067), sequence (P10827 whole entry, looked up, the tested form may be a part): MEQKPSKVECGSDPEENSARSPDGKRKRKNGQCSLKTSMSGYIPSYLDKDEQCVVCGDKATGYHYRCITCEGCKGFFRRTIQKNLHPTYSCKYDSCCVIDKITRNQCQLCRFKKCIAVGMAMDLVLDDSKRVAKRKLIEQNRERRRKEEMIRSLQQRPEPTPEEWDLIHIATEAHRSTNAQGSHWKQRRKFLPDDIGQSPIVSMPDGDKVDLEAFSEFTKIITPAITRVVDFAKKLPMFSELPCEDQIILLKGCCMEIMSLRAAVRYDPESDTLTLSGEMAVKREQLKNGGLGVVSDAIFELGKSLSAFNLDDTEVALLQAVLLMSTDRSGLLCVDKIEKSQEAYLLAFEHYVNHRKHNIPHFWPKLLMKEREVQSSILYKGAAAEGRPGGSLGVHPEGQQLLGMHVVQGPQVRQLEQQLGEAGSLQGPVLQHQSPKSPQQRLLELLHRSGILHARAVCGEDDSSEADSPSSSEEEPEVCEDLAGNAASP
Method in brief: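 Measured here is mRNA from a GAL4-UAS reporter in transfected HepG2 cells carrying a Gal4-fused receptor, 24 h post-dose. DMSO served as negative control and baseline.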

[9] = target: human Retinoid X Receptor beta (RXRb), RXRB (gene 6257) (UniProt P28702); experiment: ATG_RXRb_TRANS: Attagene TRANS-FACTORIAL HepG2 Assay for human Retinoid X Receptor beta (RXRb) (AID 2283013)
human Retinoid X Receptor beta (RXRb), RXRB (gene 6257), sequence (P28702 whole entry, looked up, the tested form may be a part): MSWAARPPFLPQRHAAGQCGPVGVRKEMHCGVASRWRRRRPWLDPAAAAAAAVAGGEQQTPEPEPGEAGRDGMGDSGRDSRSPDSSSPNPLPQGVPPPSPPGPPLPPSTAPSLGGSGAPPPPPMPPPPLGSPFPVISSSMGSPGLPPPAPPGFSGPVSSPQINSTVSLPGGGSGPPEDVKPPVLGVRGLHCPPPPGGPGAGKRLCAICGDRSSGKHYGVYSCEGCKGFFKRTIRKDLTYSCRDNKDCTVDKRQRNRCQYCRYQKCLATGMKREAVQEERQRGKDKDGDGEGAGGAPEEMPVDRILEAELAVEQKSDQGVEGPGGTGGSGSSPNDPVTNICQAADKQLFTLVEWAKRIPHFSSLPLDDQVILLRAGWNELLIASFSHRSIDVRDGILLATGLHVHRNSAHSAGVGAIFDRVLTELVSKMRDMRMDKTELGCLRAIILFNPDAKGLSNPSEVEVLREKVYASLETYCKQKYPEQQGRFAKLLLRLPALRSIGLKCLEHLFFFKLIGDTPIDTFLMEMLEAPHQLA
Method in brief: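 HepG2 cells were transiently transfected with multiplexed GAL4-UAS reporters and a chimeric RXRb-Gal4 construct, then exposed for 24 h. Reporter mRNA was quantified by RT-PCR, FAM labeling, HpaI digestion and capillary electrophoresis; gain of signal was scored against DMSO.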

[10] = target: Nuclear receptor subfamily 1 group I member 2 (Homo sapiens) (UniProt O75469); experiment: ATG_PXR_TRANS: Attagene TRANS-FACTORIAL HepG2 Assay for human Pregnane X Receptor (PXR) (AID 2283008)
Nuclear receptor subfamily 1 group I member 2 (Homo sapiens), sequence (O75469 whole entry, looked up, the tested form may be a part): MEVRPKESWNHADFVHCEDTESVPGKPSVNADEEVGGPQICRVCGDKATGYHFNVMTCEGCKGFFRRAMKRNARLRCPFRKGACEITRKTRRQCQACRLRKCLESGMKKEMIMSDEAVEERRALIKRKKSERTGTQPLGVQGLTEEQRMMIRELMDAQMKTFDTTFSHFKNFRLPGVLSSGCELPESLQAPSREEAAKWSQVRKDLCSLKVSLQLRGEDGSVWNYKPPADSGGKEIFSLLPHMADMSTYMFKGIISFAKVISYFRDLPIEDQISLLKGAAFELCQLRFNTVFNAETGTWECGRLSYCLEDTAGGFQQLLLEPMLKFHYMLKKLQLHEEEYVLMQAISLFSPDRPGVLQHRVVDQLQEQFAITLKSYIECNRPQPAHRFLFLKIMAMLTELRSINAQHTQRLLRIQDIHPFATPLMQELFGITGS
Method in brief: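 HepG2 cells transiently transfected with GAL4-UAS reporter units and PXR-Gal4 chimera, exposed 24 h. Reporter mRNA quantified by RT-PCR, fluorescent labelling, HpaI digestion and capillary electrophoresis; gain of signal vs DMSO.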

[11] = target: human Retinoic Acid Receptor gamma (RARg), RARG (gene 5916) (UniProt P13631); experiment: ATG_RARg_TRANS: Attagene TRANS-FACTORIAL HepG2 Assay for human Retinoic Acid Receptor gamma (RARg) (AID 2283009)
human Retinoic Acid Receptor gamma (RARg), RARG (gene 5916), sequence (P13631 whole entry, looked up, the tested form may be a part): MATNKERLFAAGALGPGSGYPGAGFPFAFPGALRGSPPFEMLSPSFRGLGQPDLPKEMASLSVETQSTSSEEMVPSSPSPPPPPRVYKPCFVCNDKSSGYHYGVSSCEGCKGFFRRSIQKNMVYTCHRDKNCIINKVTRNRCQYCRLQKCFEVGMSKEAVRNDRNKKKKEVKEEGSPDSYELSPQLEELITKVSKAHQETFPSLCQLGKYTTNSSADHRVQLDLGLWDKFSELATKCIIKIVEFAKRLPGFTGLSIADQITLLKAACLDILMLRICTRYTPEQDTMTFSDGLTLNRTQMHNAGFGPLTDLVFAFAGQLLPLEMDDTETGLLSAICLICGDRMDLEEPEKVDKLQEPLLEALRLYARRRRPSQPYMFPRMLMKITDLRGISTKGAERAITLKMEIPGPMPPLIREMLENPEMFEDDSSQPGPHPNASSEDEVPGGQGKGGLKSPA
Method in brief: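 HepG2 transiently transfected with GAL4-UAS reporter units and chimeric NR-Gal4 constructs; 24 h compound exposure. Reporter mRNA quantified by RT-PCR, FAM labeling, HpaI digestion and capillary electrophoresis; gain-of-signal versus DMSO.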

[12] = target: human Retinoic Acid Receptor beta (RARb), RARB (gene 5915) (UniProt P10826); experiment: ATG_RARb_TRANS: Attagene TRANS-FACTORIAL HepG2 Assay for human Retinoic Acid Receptor beta (AID 2283004)
human Retinoic Acid Receptor beta (RARb), RARB (gene 5915), sequence (P10826 whole entry, looked up, the tested form may be a part): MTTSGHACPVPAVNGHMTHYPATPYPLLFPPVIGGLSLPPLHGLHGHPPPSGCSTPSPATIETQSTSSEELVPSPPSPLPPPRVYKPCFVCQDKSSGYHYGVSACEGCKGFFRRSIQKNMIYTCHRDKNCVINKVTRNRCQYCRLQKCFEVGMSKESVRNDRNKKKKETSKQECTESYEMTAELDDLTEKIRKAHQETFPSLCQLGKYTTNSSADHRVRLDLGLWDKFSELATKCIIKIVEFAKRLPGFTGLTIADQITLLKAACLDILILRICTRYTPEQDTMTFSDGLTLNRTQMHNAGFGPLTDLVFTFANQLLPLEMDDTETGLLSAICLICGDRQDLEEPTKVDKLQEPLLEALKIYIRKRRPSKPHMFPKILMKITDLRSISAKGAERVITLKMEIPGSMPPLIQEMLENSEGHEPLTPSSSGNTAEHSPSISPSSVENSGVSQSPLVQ
Method in brief: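 Fluorescent capillary-electrophoresis detection of GAL4-UAS reporter mRNA defines the endpoint, with induction over DMSO-treated wells scored as activity. Transiently transfected human hepatoma HepG2 cells expressing exogenous NR–Gal4 proteins are exposed to test chemicals for 24 h.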

[13] = target: Retinoic acid receptor alpha (Homo sapiens) (UniProt P10276); experiment: ATG_RARa_TRANS: Attagene TRANS-FACTORIAL HepG2 Assay for human Retinoic Acid Receptor alpha (RARa) (AID 2283005)
Retinoic acid receptor alpha (Homo sapiens), sequence (P10276 whole entry, looked up, the tested form may be a part): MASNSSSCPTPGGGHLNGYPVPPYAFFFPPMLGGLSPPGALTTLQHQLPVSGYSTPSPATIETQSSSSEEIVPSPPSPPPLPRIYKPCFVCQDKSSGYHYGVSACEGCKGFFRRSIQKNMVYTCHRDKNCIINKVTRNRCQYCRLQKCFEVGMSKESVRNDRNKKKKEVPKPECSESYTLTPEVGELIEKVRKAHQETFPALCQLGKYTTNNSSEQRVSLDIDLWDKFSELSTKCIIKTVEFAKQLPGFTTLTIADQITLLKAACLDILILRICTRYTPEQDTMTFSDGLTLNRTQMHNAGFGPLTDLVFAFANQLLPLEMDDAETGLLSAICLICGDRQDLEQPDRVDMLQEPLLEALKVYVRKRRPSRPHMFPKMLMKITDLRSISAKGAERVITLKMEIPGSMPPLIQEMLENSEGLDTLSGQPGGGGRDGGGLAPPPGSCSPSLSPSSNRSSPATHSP
Method in brief: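 Reporter transcripts, measured by RT-PCR with fluorescent labeling and capillary electrophoresis after 24 h dosing, reflect activity of an exogenous human RARa–GAL4 fusion in transiently transfected HepG2. Fitted for increase relative to DMSO.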

[14] = BSK_3C_uPAR: BioMAP Diversity Plus: 3C Assay for Urokinase-type plasminogen activator receptor (uPAR) Biomarker Activity (AID 2282998; active = hit-call score of the fitted dose curve at least 0.9, where 1 is the maximum; inactive = score below 0.9); details: BioMAP 3C HUVEC, uPAR biomarker ELISA; actives raise or lower the signal
Method in brief: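 Values derive from bidirectional curve fitting relative to DMSO, which served as baseline of activity. uPAR was measured by ELISA in human umbilical vein endothelial primary cultures 24 h after compound addition.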

[15] = BSK_3C_VCAM1: BioMAP Diversity Plus: 3C Assay for Vascular cell adhesion molecule 1 (VCAM1) Biomarker Activity (AID 2282999; active = hit-call score of the fitted dose curve at least 0.9, where 1 is the maximum; inactive = score below 0.9); details: BioMAP 3C HUVEC, VCAM1 ELISA, cytokine-stimulated; actives raise or lower the signal
Method in brief: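 Endothelial cells from human umbilical vein are treated with test chemical. At 24 h, VCAM-1 is measured by ELISA, and responses in either direction are fitted relative to DMSO.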

[16] = BSK_4H_Eotaxin3: BioMAP Diversity Plus: 4H Assay for Eotaxin 3 Biomarker Activity (AID 2283000; active = hit-call score of the fitted dose curve at least 0.9, where 1 is the maximum; inactive = score below 0.9;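 note: CCL26 protein level quantified by ELISA in parallel with SRB cytotoxicity check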); details: primary human endothelial cells (HUVEC); actives raise or lower the signal
Method in brief: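 ELISA quantitation of CCL26 (Eotaxin-3) protein from chemically dosed human vascular endothelial cells at 24 h; increases and decreases both scored relative to DMSO-treated baseline.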

[17] = read-out: Intercellular Adhesion Molecule 1 (ICAM1), ICAM1 (gene 3383); experiment: BSK_3C_ICAM1: BioMAP Diversity Plus: 3C Assay for Intercellular Adhesion Molecule 1 (ICAM1) Biomarker Activity (AID 2283003; active = hit-call score of the fitted dose curve at least 0.9, where 1 is the maximum; inactive = score below 0.9); details: primary human endothelial cells (HUVEC); actives raise or lower the signal
Method in brief: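 HUVEC primary cells stimulated under 3C conditions; ICAM1 measured by ELISA 24 h after compound dosing. Curves fitted bidirectionally against the DMSO baseline. Overt cytotoxicity checked by SRB staining of parallel cultures.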

[18] = BSK_3C_Proliferation: Cell Proliferation Assessment in the BioMAP Diversity Plus: 3C Assay (AID 2283006; active = hit-call score of the fitted dose curve at least 0.9, where 1 is the maximum; inactive = score below 0.9); details: primary human endothelial cells (HUVEC)
Method in brief: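 Subconfluent HUVEC (3C system) cultured with chemical; relative cell number read at 48 h by sulforhodamine B total-protein staining (0.1% SRB after 10% TCA fixation, 560 nm). Bidirectional fit relative to DMSO.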

Measured: AC50

O=CC=O
inactive: [1] | [2] | [3] | [4] | [5] | [6] | [7] | [8]

ClCCBr
inactive: [1] | [2] | [3] | [4] | [5] | [6] | [7] | [9]

Cc1cc(=O)[nH]o1
inactive: [1] | [3] | [4] | [10] | [5] | [9]

Fc1ccc(C2(Cn3cncn3)OC2c2ccccc2Cl)cc1 (stereo not drawn)
inactive: [1] | [4] | [11] | [7]

C=C(C)C#N
inactive: [1] | [12] | [13] | [5] | [7]

NC(=O)O
inactive: [1] | [14] | [15] | [16] | [2] | [17] | [18] | [5] | [6] | [7] | [9] | [8]

Cc1ccc2ccccc2c1C
active: [9] 100 µM
inactive: [1] | [2] | [3] | [12] | [4] | [10] | [11] | [5] | [7] | [8]

C1CCC(NC2CCCCC2)CC1
inactive: [1] | [2] | [12] | [13] | [4] | [11] | [7] | [9] | [8]

Cc1ccccc1C(=O)Nc1cccc(OC(C)C)c1
inactive: [1] | [3] | [7] | [9] | [8]
active: [4] 27.9 µM | [10] 2.62 µM

CN(C)P(=O)(N(C)C)N(C)C
inactive: [1] | [13] | [4] | [10] | [8]

C[C@]12CC[C@H](O)CC1=CC[C@@H]1[C@@H]2CC[C@]2(C)C(=O)CC[C@@H]12
inactive: [1] | [2] | [12] | [13] | [4] | [11] | [7] | [9]
active: [10] 27.5 µM

CNC
inactive: [1] | [3] | [5] | [9]
